# PubChem BioAssay (NCI)
# About 79,000 compounds went through this panel and 15% of them were active in at least one assay; those are over-represented in the sample as a whole. A number with no mark means an inactive call. The source made the active and inactive calls. Rule as the data show it: active = growth inhibition above about 70%; inactive = the rest.
# Tests used:
# [1] = NCI Yeast Anticancer Drug Screen. Data for the rad52 strain (AID 147);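 also: 0% = growth of vehicle-treated control cultures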; conditions: S. cerevisiae rad52 mutant growth inhibition, hits give high values
# Method in brief: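 Inhibition of yeast growth, referenced to vehicle controls, was the measured output for a strain with defective DNA damage repair.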
# [2] = NCI Yeast Anticancer Drug Screen. Data for the wt1 strain (AID 149);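 also: 0% = growth of vehicle-treated wt1 cultures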; conditions: S. cerevisiae wt1 strain (SPY 50644) growth inhibition, hits give high values
# Method in brief: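 Compounds are added to wt1 yeast cultures. Growth is then measured. Inhibition is expressed relative to vehicle-treated controls.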
# [3] = NCI Yeast Anticancer Drug Screen. Data for the rad50EPP+ strain (AID 151);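 also: 0% = growth of vehicle-treated control cultures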; conditions: S. cerevisiae rad50 mutant strain, hits give high values
# Method in brief: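 Genetically defined yeast (rad50EPP+, DNA damage repair alteration) is grown with compound, and inhibition of growth is expressed relative to vehicle-treated controls.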
# [4] = NCI Yeast Anticancer Drug Screen. Data for the mgt1 strain (AID 153); conditions: S. cerevisiae mgt1 mutant growth inhibition, hits give high values
# Method in brief: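 In the mgt1 strain, test compounds were added and growth inhibition was determined relative to vehicle-treated controls.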
# [5] = NCI Yeast Anticancer Drug Screen. Data for the rad50 strain (AID 155);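 also: 0% = growth of vehicle-only cultures of the same strain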; conditions: S. cerevisiae rad50 strain growth inhibition, hits give high values
# Method in brief: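 Inhibition values express reduced yeast growth in compound-treated cultures relative to vehicle-treated controls.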
# [6] = NCI Yeast Anticancer Drug Screen. Data for the mec2-1 strain (AID 157); conditions: S. cerevisiae mec2-1 strain, hits give high values
# Method in brief: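 Each compound was tested on mec2-1 yeast, a strain altered in DNA damage repair or cell cycle control. Growth inhibition is reported relative to vehicle.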
# [7] = NCI Yeast Anticancer Drug Screen. Data for the rad14 strain (AID 159);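 also: 0% = growth of vehicle-treated control cultures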; conditions: S. cerevisiae rad14 strain growth inhibition, hits give high values
# Method in brief: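 A mutant yeast strain defective in DNA damage repair is treated with compound; inhibition of its growth is scored against untreated, vehicle-exposed cultures.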
# [8] = NCI Yeast Anticancer Drug Screen. Data for the sgs1 mgt1 strain (AID 161);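 also: 0% = growth of cultures given vehicle only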; conditions: S. cerevisiae sgs1 mgt1 strain, hits give high values
# Method in brief: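 Mutant yeast exposed to compound; growth scored against vehicle-only wells.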
# [9] = NCI Yeast Anticancer Drug Screen. Data for the CLN2oe strain (AID 163);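 also: 0% = growth of vehicle-only control cultures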; conditions: S. cerevisiae CLN2oe strain, hits give high values
# Method in brief: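 First, the altered yeast strain was treated with each compound; second, its growth was measured; finally, inhibition was derived by comparison with vehicle controls.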
# [10] = NCI Yeast Anticancer Drug Screen. Data for the cln2 rad14 strain (AID 165);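 also: 0% = growth equal to vehicle treated cultures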; conditions: S. cerevisiae cln2 rad14 strain, hits give high values
# Method in brief: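 Test compounds were added to cln2 rad14 yeast cultures; inhibition of growth was then determined by comparison with vehicle treatment.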
# [11] = NCI Yeast Anticancer Drug Screen. Data for the bub3 strain (AID 167); conditions: S. cerevisiae bub3 mutant strain, hits give high values
# Method in brief: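 Steps: expose the mutant yeast strain to compound; grow alongside vehicle-treated cultures; measure growth; express inhibition against the vehicle cultures.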
# [12] = NCI Yeast Anticancer Drug Screen. Data for the wt2 strain (AID 169);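 also: 0% = growth of vehicle-treated yeast cultures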; conditions: S. cerevisiae wt2 strain growth inhibition, hits give high values
# Method in brief: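 The panel's yeast strains carry defined changes in DNA repair or cell cycle genes. Each strain is grown with compound, and growth loss is scored relative to vehicle.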
# [13] = NCI Yeast Anticancer Drug Screen. Data for the mlh1 strain (AID 171);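 also: 0% = growth of vehicle-treated control cultures of the same strain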; conditions: S. cerevisiae mlh1 strain growth inhibition, hits give high values
# Method in brief: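 Inhibition values reflect reduced yeast growth in the presence of compound, referenced to vehicle controls, using a strain chosen for its alteration in DNA repair or cell cycle control.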
# [14] = NCI Yeast Anticancer Drug Screen. Data for the sgs1 strain (AID 173);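 also: 0% = growth of vehicle-only control cultures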; conditions: S. cerevisiae sgs1 mutant, hits give high values
# Method in brief: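 Vehicle-treated cultures served as reference for growth inhibition of a yeast strain altered in DNA damage repair or cell cycle control after compound exposure.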
# [15] = NCI Yeast Anticancer Drug Screen. Data for the mlh1 rad18 strain (AID 175); conditions: S. cerevisiae mlh1 rad18 strain growth inhibition, hits give high values
# Method in brief: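 Inhibition values reflect reduced growth of mutant yeast versus vehicle-treated controls following compound exposure; the mutations affect DNA damage repair.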
# [16] = NCI Yeast Anticancer Drug Screen. Data for the rad18 strain (AID 177); conditions: S. cerevisiae rad18 mutant growth inhibition, hits give high values
# Method in brief: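 Steps: expose repair-mutant yeast to compound; measure growth; express as inhibition relative to vehicle control.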
# [17] = at 5.0 µM (retest, dose inferred, filed as 0.5)
# [18] = at 50.0 µM (retest, dose inferred, filed as 5.0)
compound,measurement,setting,value
Cc1cccc(C)c1NC(=O)CCC(=O)C(C)C(=O)c1ccc(O)cc1 (stereo unspecified),growth inhibition,[1]; at 1.2 µM,2%
same,growth inhibition,[1]; at 3.7 µM,1%
same,growth inhibition,[1]; at 11.0 µM,2%
same,growth inhibition,[1]; at 33.0 µM,1%
same,growth inhibition,[1]; at 100.0 µM,0%
same,growth inhibition,[2]; at 1.2 µM,-1%
same,growth inhibition,[2]; at 3.7 µM,-2%
same,growth inhibition,[2]; at 11.0 µM,-1%
same,growth inhibition,[2]; at 33.0 µM,-1%
same,growth inhibition,[2]; at 100.0 µM,-2%
same,growth inhibition,[3]; at 1.2 µM,0%
same,growth inhibition,[3]; at 3.7 µM,-1%
same,growth inhibition,[3]; at 11.0 µM,1%
same,growth inhibition,[3]; at 33.0 µM,1%
same,growth inhibition,[3]; at 100.0 µM,8%
same,growth inhibition,[4]; at 1.2 µM,-1%
same,growth inhibition,[4]; at 3.7 µM,4%
same,growth inhibition,[4]; at 11.0 µM,-3%
same,growth inhibition,[4]; at 33.0 µM,-2%
same,growth inhibition,[4]; at 100.0 µM,-5%
same,growth inhibition,[5]; at 1.2 µM,-1%
same,growth inhibition,[5]; at 3.7 µM,0%
same,growth inhibition,[5]; [17],1%
same,growth inhibition,[5]; at 11.0 µM,1%
same,growth inhibition,[5]; at 33.0 µM,1%
same,growth inhibition,[5]; [18],2%
same,growth inhibition,[5]; at 50.0 µM,57.6%
same,growth inhibition,[5]; at 100.0 µM,0%
same,growth inhibition,[6]; at 1.2 µM,-6%
same,growth inhibition,[6]; at 3.7 µM,-5%
same,growth inhibition,[6]; [17],-2%
same,growth inhibition,[6]; at 11.0 µM,-6%
same,growth inhibition,[6]; at 33.0 µM,-3%
same,growth inhibition,[6]; [18],8%
same,growth inhibition,[6]; at 50.0 µM,15.1%
same,growth inhibition,[6]; at 100.0 µM,-5%
same,growth inhibition,[7]; at 1.2 µM,-1%
same,growth inhibition,[7]; at 3.7 µM,2%
same,growth inhibition,[7]; at 11.0 µM,2%
same,growth inhibition,[7]; at 33.0 µM,0%
same,growth inhibition,[7]; at 100.0 µM,-1%
same,growth inhibition,[8]; [17],0%
same,growth inhibition,[8]; [18],5%
same,growth inhibition,[8]; at 50.0 µM,23.2%
same,growth inhibition,[9]; at 1.2 µM,-5%
same,growth inhibition,[9]; at 3.7 µM,-4%
same,growth inhibition,[9]; at 11.0 µM,-3%
same,growth inhibition,[9]; at 33.0 µM,1%
same,growth inhibition,[9]; at 100.0 µM,-3%
same,growth inhibition,[10]; [17],-2%
same,growth inhibition,[10]; [18],2%
same,growth inhibition,[10]; at 50.0 µM,50%
same,growth inhibition,[11]; at 1.2 µM,-2%
same,growth inhibition,[11]; at 3.7 µM,-2%
same,growth inhibition,[11]; [17],0%
same,growth inhibition,[11]; at 11.0 µM,-2%
same,growth inhibition,[11]; at 33.0 µM,-2%
same,growth inhibition,[11]; [18],7%
same,growth inhibition,[11]; at 50.0 µM,11.8%
same,growth inhibition,[11]; at 100.0 µM,5%
same,growth inhibition,[12]; at 1.2 µM,-1%
same,growth inhibition,[12]; at 3.7 µM,-1%
same,growth inhibition,[12]; at 11.0 µM,0%
same,growth inhibition,[12]; at 33.0 µM,0%
same,growth inhibition,[12]; at 100.0 µM,-1%
same,growth inhibition,[13]; at 1.2 µM,-2%
same,growth inhibition,[13]; at 3.7 µM,-3%
same,growth inhibition,[13]; at 11.0 µM,-1%
same,growth inhibition,[13]; at 33.0 µM,-2%
same,growth inhibition,[13]; at 100.0 µM,-1%
same,growth inhibition,[14]; at 1.2 µM,-2%
same,growth inhibition,[14]; at 3.7 µM,-2%
same,growth inhibition,[14]; at 11.0 µM,-2%
same,growth inhibition,[14]; at 33.0 µM,-2%
same,growth inhibition,[14]; at 100.0 µM,0%
same,growth inhibition,[15]; [17],-1%
same,growth inhibition,[15]; [18],6%
same,growth inhibition,[15]; at 50.0 µM,6.95%
same,growth inhibition,[16]; at 1.2 µM,-2%
same,growth inhibition,[16]; at 3.7 µM,-1%
same,growth inhibition,[16]; at 11.0 µM,0%
same,growth inhibition,[16]; at 33.0 µM,-2%
same,growth inhibition,[16]; at 100.0 µM,0%
CNCC(C)CNC,growth inhibition,[1]; at 1.2 µM,-40%
same,growth inhibition,[1]; at 3.7 µM,-51%
same,growth inhibition,[1]; at 11.0 µM,-46%
same,growth inhibition,[1]; at 33.0 µM,-50%
same,growth inhibition,[1]; at 100.0 µM,-52%
same,growth inhibition,[2]; at 1.2 µM,-25%
same,growth inhibition,[2]; at 3.7 µM,-14%
same,growth inhibition,[2]; at 11.0 µM,-5%
same,growth inhibition,[2]; at 33.0 µM,-8%
same,growth inhibition,[2]; at 100.0 µM,-21%
same,growth inhibition,[3]; at 1.2 µM,-14%
same,growth inhibition,[3]; at 3.7 µM,-29%
same,growth inhibition,[3]; at 11.0 µM,-23%
same,growth inhibition,[3]; at 33.0 µM,-2%
same,growth inhibition,[3]; at 100.0 µM,-19%
same,growth inhibition,[4]; at 1.2 µM,9%
same,growth inhibition,[4]; at 3.7 µM,17%
same,growth inhibition,[4]; at 11.0 µM,25%
same,growth inhibition,[4]; at 33.0 µM,4%
same,growth inhibition,[4]; at 100.0 µM,5%
same,growth inhibition,[5]; at 1.2 µM,4%
same,growth inhibition,[5]; at 3.7 µM,-14%
same,growth inhibition,[5]; [17],-6%
same,growth inhibition,[5]; at 11.0 µM,-28%
same,growth inhibition,[5]; at 33.0 µM,-27%
same,growth inhibition,[5]; [18],22%
same,growth inhibition,[5]; at 50.0 µM,73.8% (active)
same,growth inhibition,[5]; at 100.0 µM,-23%
same,growth inhibition,[6]; at 1.2 µM,-12%
same,growth inhibition,[6]; at 3.7 µM,-15%
same,growth inhibition,[6]; [17],10%
same,growth inhibition,[6]; at 11.0 µM,-19%
same,growth inhibition,[6]; at 33.0 µM,-27%
same,growth inhibition,[6]; [18],39%
same,growth inhibition,[6]; at 50.0 µM,42.5%
same,growth inhibition,[6]; at 100.0 µM,-26%
same,growth inhibition,[7]; at 1.2 µM,-18%
same,growth inhibition,[7]; at 3.7 µM,-15%
same,growth inhibition,[7]; at 11.0 µM,-13%
same,growth inhibition,[7]; at 33.0 µM,-12%
same,growth inhibition,[7]; at 100.0 µM,-18%
same,growth inhibition,[8]; [17],2%
same,growth inhibition,[8]; [18],25%
same,growth inhibition,[8]; at 50.0 µM,23.3%
same,growth inhibition,[9]; at 1.2 µM,15%
same,growth inhibition,[9]; at 3.7 µM,6%
same,growth inhibition,[9]; at 11.0 µM,-1%
same,growth inhibition,[9]; at 33.0 µM,-7%
same,growth inhibition,[9]; at 100.0 µM,-12%
same,growth inhibition,[10]; [17],20%
same,growth inhibition,[10]; [18],63%
same,growth inhibition,[10]; at 50.0 µM,66.2%
same,growth inhibition,[11]; at 1.2 µM,-11%
same,growth inhibition,[11]; at 3.7 µM,1%
same,growth inhibition,[11]; [17],-9%
same,growth inhibition,[11]; at 11.0 µM,-8%
same,growth inhibition,[11]; at 33.0 µM,-33%
same,growth inhibition,[11]; [18],69%
same,growth inhibition,[11]; at 50.0 µM,-2.65%
same,growth inhibition,[11]; at 100.0 µM,-50%
same,growth inhibition,[12]; at 1.2 µM,-30%
same,growth inhibition,[12]; at 3.7 µM,-30%
same,growth inhibition,[12]; at 11.0 µM,-28%
same,growth inhibition,[12]; at 33.0 µM,-37%
same,growth inhibition,[12]; at 100.0 µM,-41%
same,growth inhibition,[13]; at 1.2 µM,12%
same,growth inhibition,[13]; at 3.7 µM,8%
same,growth inhibition,[13]; at 11.0 µM,5%
same,growth inhibition,[13]; at 33.0 µM,6%
same,growth inhibition,[13]; at 100.0 µM,-30%
same,growth inhibition,[14]; at 1.2 µM,-28%
same,growth inhibition,[14]; at 3.7 µM,-6%
same,growth inhibition,[14]; at 11.0 µM,-22%
same,growth inhibition,[14]; at 33.0 µM,-23%
same,growth inhibition,[14]; at 100.0 µM,-22%
same,growth inhibition,[15]; [17],-6%
same,growth inhibition,[15]; [18],84% (active)
same,growth inhibition,[15]; at 50.0 µM,71.8% (active)
same,growth inhibition,[16]; at 1.2 µM,-16%
same,growth inhibition,[16]; at 3.7 µM,-25%
same,growth inhibition,[16]; at 11.0 µM,-21%
same,growth inhibition,[16]; at 33.0 µM,-21%
same,growth inhibition,[16]; at 100.0 µM,-31%
